An excerpt weighted towards active compounds, which were near 18% of everything screened.
DT40 TDP1 CPT: DT40-hTDP1 cell growth loss with CPT; AID 686979; chicken DT40 Tdp1-/-;hTDP1 cells + 20 nM CPT, ATP luminescence, 48 h; actives 12% (n = 420,000); Potency, µM (top dose mostly 46.2 µM), hits mostly inhibitors; further: nearly all actives have a fitted effect of over 55% in size
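Chicken DT40 Tdp1-/- cells complemented with human TDP1, 400 cells/well, exposed to compounds plus 20 nM camptothecin for at least 48 h at 37 C; viability read as ATP content by CellTiter-Glo luminescence.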
IL1B secr inh: blocks inflammasome-driven IL-1 beta release; THP-1 LPS/ATP IL-1B secretion, AlphaLISA, 16 h; active compounds read low; AID 743279; actives 4.7% (n = 360,000); activity change, % at 57.5 µM; in the data active means activity change below about -50%; inconclusive means mostly about -30% to -49%
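THP-1 cells pretreated 1 hr with compounds (up to 57.5 uM final), then stimulated with LPS (250 ng/mL final) plus ATP (1.25 mM final); secreted IL-1B measured by AlphaLISA after 16 hr, decreased signal indicating inhibition.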
DT40 TDP1 no CPT: qHTS for Inhibitors of human tyrosyl-DNA phosphodiesterase 1 (TDP1): qHTS in cells in absence of CPT | DT40 Tdp1-/- hTDP1 cells, no CPT, ATP luminescence, 48 h | Potency, µM (doses to about 46.2 µM), actives largely listed as inhibitors | actives 15% (n = 420,000) | AID 686978, 2013; further: nearly all actives have a fitted effect of over 55% in size
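Luminescent ATP content (CellTiter-Glo) served as the growth readout. Knockout chicken DT40 cells expressing human TDP1 were exposed to compounds without camptothecin for a minimum 48 hr at 37 °C.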
TDP1 inh: TDP1 (human) enzyme inhibition; Q9NUW8; recombinant TDP1, AlphaScreen DNA substrate cleavage; AID 485290; Potency, µM (doses to about 130 µM), hits mostly inhibitors; actives 0.28% (n = 350,000); further: nearly all actives have a fitted effect of over 40% in size
Target sequence (Q9NUW8 whole entry, looked up): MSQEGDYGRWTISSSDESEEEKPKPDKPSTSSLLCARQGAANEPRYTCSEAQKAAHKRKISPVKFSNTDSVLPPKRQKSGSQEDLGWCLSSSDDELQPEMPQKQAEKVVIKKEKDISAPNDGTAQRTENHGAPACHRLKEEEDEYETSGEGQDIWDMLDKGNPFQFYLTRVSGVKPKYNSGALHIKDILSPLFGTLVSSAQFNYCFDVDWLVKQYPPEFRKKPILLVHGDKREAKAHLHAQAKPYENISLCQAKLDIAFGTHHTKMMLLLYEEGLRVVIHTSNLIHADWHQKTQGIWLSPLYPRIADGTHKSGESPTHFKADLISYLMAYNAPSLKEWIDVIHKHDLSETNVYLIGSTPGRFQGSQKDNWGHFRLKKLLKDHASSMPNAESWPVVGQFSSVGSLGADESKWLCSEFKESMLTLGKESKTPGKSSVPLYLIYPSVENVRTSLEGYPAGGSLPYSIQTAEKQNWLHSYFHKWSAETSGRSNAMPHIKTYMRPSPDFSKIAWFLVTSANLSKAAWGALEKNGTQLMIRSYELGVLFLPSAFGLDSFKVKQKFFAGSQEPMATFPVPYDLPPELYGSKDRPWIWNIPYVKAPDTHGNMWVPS
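Here, a 5' biotin and 3' phosphotyrosine-FITC DNA oligonucleotide reports Tdp1 activity: intact substrate bridges AlphaScreen beads, while cleavage leaves a 3' phosphate and drops signal. All incubations at room temperature.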
Six1-Eya2 blk: Six1/Eya2 interaction inhibition; Q15475+O00167; AlphaScreen GST-Six1/His-Eya2 binding, biochemical; active compounds read low; activity change, % (test concentration not listed); actives 0.56% (n = 360,000); AID 651725; in the data active means activity change below about -65%; inconclusive means mostly about -30% to -63%
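AlphaScreen luminescence read after one hour at 37 °C in darkness. Pin-transferred compounds met GST-Six1 and His-Eya2 protein (5X stock 250 nM/500 nM) plus glutathione donor and Ni-chelate acceptor beads (5X, 50 ug/mL).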
CtBP-E1A inh: CtBP/E1A binding inhibition; AlphaScreen GST-E1A/His-CtBP binding, 1536-well; active compounds read low; activity change, % (test concentration not listed); actives 0.49% (n = 340,000); AID 651724; in the data active means activity change below about -65%; inconclusive means mostly about -30% to -63%
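Homogeneous bead-based format: GST-tagged E1A captured on glutathione donor beads, His-tagged CtBP on nickel acceptor beads; compounds precede bead addition by 2 h at 37 °C.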
A number is an active result; 0 = inactive; ? = inconclusive; - = no result shown; ! = not active in a repeat. Unless noted, the call rests on the fitted dose curve; in most records, active means well fitted curve in the direction sought with a large enough effect; inconclusive means small, poorly fitted or top-dose-only effect, or another doubt; inactive means no such curve, though single readings can be large; an effect the other way counts as inactive or inconclusive.

SMILES | DT40 TDP1 CPT | IL1B secr inh | DT40 TDP1 no CPT | TDP1 inh | Six1-Eya2 blk | CtBP-E1A inh
O=C1CC(N(CCc2ccccc2)C(=S)Nc2ccccc2)C(=O)N1c1ccc(Br)cc1 (centres undefined) | 16.4µM | 0 | 18.4µM | 0 | 0 | 0
O=C(CSc1nnc(-c2ccco2)n1-c1ccccc1)N1CCN(C(=O)c2ccco2)CC1 | ? | ? | 23µM | 0 | 0 | 0
COc1ccccc1-n1cnc2c(c1=O)c1nc3ccccc3nc1n2-c1ccc(C)cc1 | ? | 0 | ? | 0 | 0 | -
CC(=O)Nc1cc(C(=O)N2CCCC2)ccc1Sc1ccc(Cl)cc1 | 20µM | 0 | ? | 0 | 0 | 0
Cn1ncc(N=Cc2c(O)ccc3ccccc23)c1C(=O)Nc1cccc(Cl)c1 | ? | 0 | 23µM | 0 | 0 | 0
CC(C)(C)c1ccc(CSc2nnc(-c3ccccn3)n2Cc2ccco2)cc1 | ? | -93.7 | ? | 0 | 0 | 0
O=C(O)c1cn(-c2ccccc2)nc1-c1cccnc1 | 0 | 0 | 0 | 0 | 0 | 0
O=C(CCN1CCN(c2ccccc2F)CC1)Nc1ccc(F)cc1 | 0 | 0 | ? | - | 0 | -
Cc1ccccc1CC1(CO)CCCN(C(=O)Cc2c(F)ccc(F)c2F)C1 (centres undefined) | 16µM | 0 | ? | 0 | 0 | 0
COCCNC(=O)C1(C)Cc2c(-c3ccc(NC(C)=O)cc3)ccnc2O1 (centres undefined) | ? | 0 | ? | - | 0 | 0
O=C(C[n+]1ccnc2ccccc21)c1ccc(Cl)cc1 | 0 | - | ? | - | - | -
Nc1cccc[n+]1C(c1ccnc2ccccc12)[n+]1ccccc1N | 1.1µM | - | 1µM | - | - | -
O=C(c1ccc2ccccc2c1)N1CCc2ccccc21 | 0 | 0 | 0 | 0 | 0 | 0
CCOc1ccc(S(=O)(=O)Nc2cccc(C(=O)N3CC(C)OC(C)C3)c2)cc1 (centres undefined) | 0 | 0 | 0 | 0 | 0 | 0
COc1ccc(C(=O)NC(=S)Nc2ccc3c4c(cccc24)CC3)cc1OC | ? | 0 | ? | 0 | 0 | 0
CCOc1ccc(CN2CCNC(=O)C2CC(=O)NCCc2ccccn2)cc1 (centres undefined) | 0 | 0 | 0 | - | 0 | 0
CCCNC(=O)C1CC(=O)N(c2ccc(OCc3ccc(Cl)cc3)cc2)C1 (centres undefined) | ? | 0 | 8.2µM | - | 0 | 0
Cc1cc(C)c2cc(C#N)c(SCC(=O)Nc3ccc4c(c3)OCO4)nc2c1 | 0 | ? | 0 | - | 0 | 0
COc1ccc(S(=O)(=O)N2CCOC2CNC(=O)C(=O)NCC(C)C)cc1 (centres undefined) | 0 | 0 | 0 | 0 | 0 | 0
O=C(CSc1nnc(-c2ccc3c(c2)OCCO3)o1)NC1CCCCC1 | - | - | - | 0 | - | -
COc1ccc(C(=O)Nc2cccc(-c3nnc(-c4ccco4)o3)c2)cc1 | 18µM | 0 | 16µM | 0 | ? | ?
Cc1cc(N/N=C/c2ccccc2Cl)nc(NCc2ccccc2)n1 | 4.6µM | -68 | 4.1µM | 0 | 0 | 0
COc1ccc(OC)c(NC(=O)CN(c2ccccc2OC)S(=O)(=O)c2ccc(C)cc2)c1 | 16µM | - | 26µM | - | - | -
O=C(/C=C/c1ccccc1)Nc1cccc(C(=O)NCCCCc2ccccc2)c1 | ? | 0 | 18µM | - | 0 | 0
CCc1nnc2c(N3CCN(c4cccc(C)c4)C(C)C3)nc3ccccc3n12 (centres undefined) | 21µM | - | ? | 0 | - | -
SMILES | DT40 TDP1 CPT | IL1B secr inh | DT40 TDP1 no CPT | TDP1 inh | Six1-Eya2 blk | CtBP-E1A inh
COC(=O)c1cc(C(=O)c2ccc(C(C)(C)C)cc2)c[nH]1 | ? | ? | 11.6µM | 0 | 0 | 0
COc1ccc(NC(=O)C2(C)Cc3c(-c4ccc(NC(C)=O)cc4)ccnc3O2)cn1 (centres undefined) | 21µM | ? | ? | - | 0 | 0
CCN1/C(=C/c2cccc[n+]2C)Sc2ccc(OC)cc21 | 2.6µM | ? | 2.3µM | - | 0 | -
CCC(NC(=O)c1cc(COc2cncc(Cl)c2)on1)c1ccncc1 (centres undefined) | ? | 0 | ? | 0 | 0 | -
COc1cc2c(cc1NC(=O)c1ccncc1)oc1ccccc12 | ? | 0 | 21µM | 0 | 0 | 0
CC1(C(=O)NC2CCN(Cc3ccccc3)CC2)CCN1Cc1ccc(OC(F)(F)F)cc1 (centres undefined) | ? | 0 | ? | - | 0 | 0
c1coc(CNc2ncnc3[nH]ncc23)c1 | 11µM! | 0 | ? | 0 | 0 | 0
O=C(c1cccs1)N(c1ccc(F)cc1)C1C=CS(=O)(=O)C1 (centres undefined) | 0 | 0 | 0 | 0 | 0 | 0
O=C(Nc1cccc2ccccc12)c1ccc2sc([C@@H]3O[C@H](CO)[C@@H](O)[C@H]3O)nc2c1 | ? | 0 | ? | - | 0 | 0
O=C(CN1CCN(Cc2ccc(Cl)cc2)C1=O)NCCCN1CCN(c2ccc(F)cc2)CC1 | 8.9µM | -70 | 10µM | 0 | 0 | 0
Cc1[nH]n(-c2ccc([N+](=O)[O-])cc2)c(=O)c1C=NCCc1ccc(S(N)(=O)=O)cc1 | ? | 0 | ? | 0 | 0 | 0
COc1cc2c(cc1OC)-c1cc(Nc3ccc(N(C)C)cc3)nc(=O)n1CC2 | 0 | -58 | ? | 0 | -69 | -69
COC(=O)CNC(=O)CSc1nc2sc(-c3ccccc3)cc2c(=O)n1-c1ccccc1 | ? | -66.3 | 0 | - | 0 | 0
CCS(=O)(=O)N1CCc2cc(C(=O)NCCc3ccccc3)ccc21 | 0 | - | 0 | 0 | - | -
CCN(C(=O)Cn1c(Cl)nc2c1c(=O)n(C)c(=O)n2C)C1CCCCC1 | 20.6µM | 0 | 20.6µM | 0 | 0 | -
C/C(=N\NC(=O)COc1ccc2ccccc2c1)c1cccs1 | 0 | 0 | ? | 0 | 0 | 0
CCCCc1ccc(NC(=O)C2CCCC2)cc1 | ? | -67 | ? | - | 0 | 0
CC(C)NC(=O)N1CC2(CCN(S(=O)(=O)c3ccccc3)CC2)C1 | 0 | - | 0 | - | - | -
CCOc1ncccc1C(=O)Nc1cccc(C(=O)Nc2cccc(S(=O)(=O)CCO)c2)c1 | ? | ? | 7.31µM | 0 | 0 | 0
Cc1cccc(OCCn2c(-c3ccc(Cl)cc3)nc3ccccc3c2=O)c1 | 0 | - | 0 | - | - | -
Cc1cccnc1C(NC(=O)C1CCN(CCCc2ccccc2)CC1)c1ccc(Cl)cc1 (centres undefined) | ? | -57 | 29µM | - | 0 | 0
Cc1c(C(=O)NCc2ccc(OC(C)C)cc2)sc2ncnc(N(C)C3CCCCC3)c12 | ? | - | ? | 0 | - | -
CCn1c(-c2ccc(Cl)cc2)n[nH]c1=S | 0 | 0 | 0 | - | 0 | 0
Cc1nc2ccccc2n1-c1nc(-c2ccco2)cc(C(F)(F)F)n1 | 3.7µM | ? | 2.9µM | 0 | 0 | 0
COc1ccc(CNC(=O)c2ccc(NC(=O)N3CCSc4ccccc43)cc2)cc1 | ? | - | ? | 0 | - | -
Cc1ccc2nc(Cl)c3cc(C(=O)N4CCCCC4C)sc3c2c1 (centres undefined) | ? | - | 23µM | 0 | - | -
O[C@@H]1C[C@H](c2ccc(Cl)cc2)N(CC2CCCCC2)C[C@H]1n1cc(C2CC2)nn1 | ? | 0 | ? | - | 0 | 0

High-throughput results deposited in PubChem BioAssay by National Center for Advancing Translational Sciences (NCATS).
